Compounds with a hit are over-represented: about 28% of the library has one in this group of screens.
CYP2C9 inhib = blockers of cytochrome P450 2C9 activity – biochemical, luminescence, ADME assay, primary screen; AID 777, 2007; P11712; inhibition, % at 5 µM; CYP2C9 Supersomes, luciferin-H conversion; 96,000 compounds, 20% hits;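 active = blocking of liver enzyme CYP2C9 beyond about 50% at 5 µM, limit read from the data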
CYP2C9 activ = human CYP2C9 activators, primary screen, biochemical, luminescence; Cytochrome P450 2C9 (Homo sapiens), P11712; recombinant CYP2C9, luciferin-H conversion; active compounds read high; factor 1 = untreated enzyme, 0 = blocked; activation factor at 5 µM; 96,000 compounds, 1.4% hits; AID 1024, 2008;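 active = activation factor of 2 or more for CYP2C9 at a 5 µM dose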;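 also: 0 = sulfaphenazole-blocked wells and 1 = vehicle-only wells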
CYP2C19 inh = blockers of cytochrome P450 2C19 activity – biochemical, luminescence, ADME assay, primary screen; CYP2C19 Supersomes, luciferin-H EGE luminescence, 30 min; inhibition, % at 5 µM; 96,000 compounds, 21% hits; AID 778, 2007;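 active = CYP2C19 inhibition above a set limit at 5 µM in the primary screen, cut at about 50% in these data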;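 also: plate controls were negative control wells for no effect and 2.5 mM tranylcypromine positive control for full effect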
hDAT+cocaine = changed hDAT dopamine uptake under cocaine IC80, either direction, primary screen, cocaine antagonist project, cell-based, LLC-PK1 hDAT, [14C]-dopamine uptake, MLSMR; Sodium-dependent dopamine transporter (Homo sapiens), Q01959; B-score at 10 µM; AID 449768, 2010; 110,000 compounds, 1.3% hits; LLC-PK1 hDAT cells, [14C]-dopamine uptake with cocaine IC80; actives deviate in either direction;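 active = Z score or B-score, a plate-position-corrected score, falls beyond the plate's 99.7% confidence bounds, in either direction; inactive = both scores lie inside the 99.7% bounds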;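 also: scored against the spread of the other compound wells on the same plate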
D1 mod = D1 CRE-luciferase signal change, two-sided – cell-based, HEK293 D1, dopamine EC30, D1 allosteric modulator project, primary screen. 58,000 compounds, 5.9% hits. dopamine EC30 potentiation; actives deviate in either direction. AID 641, 2007. B-score at 10 µM;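 active = luminescence count or its row- and column-corrected plate score outside the 99.7% band of the plate's sample wells, on either side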
Target sequence (P21728 whole entry, looked up): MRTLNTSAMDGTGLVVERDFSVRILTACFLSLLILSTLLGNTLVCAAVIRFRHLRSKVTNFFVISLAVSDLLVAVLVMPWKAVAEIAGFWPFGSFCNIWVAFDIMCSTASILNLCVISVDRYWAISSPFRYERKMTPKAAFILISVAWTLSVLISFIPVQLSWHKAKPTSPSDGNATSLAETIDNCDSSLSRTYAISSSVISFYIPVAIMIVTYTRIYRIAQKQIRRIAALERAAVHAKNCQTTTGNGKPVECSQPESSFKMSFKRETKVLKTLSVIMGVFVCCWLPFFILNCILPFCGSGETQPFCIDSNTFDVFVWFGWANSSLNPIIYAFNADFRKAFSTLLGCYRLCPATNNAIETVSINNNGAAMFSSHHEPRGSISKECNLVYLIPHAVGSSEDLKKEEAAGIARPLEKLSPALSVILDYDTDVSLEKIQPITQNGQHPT
CYP2C19 act = human CYP2C19 activators, primary screen, biochemical, luminescence. Cytochrome P450 2C19 (Homo sapiens), P33261. recombinant CYP2C19, luciferin-H EGE luminescence; active compounds read high; 0 = fully inhibited enzyme, 1 = untreated enzyme. activation factor at 5 µM. 96,000 tested, under 10 active;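 active = activation factor of at least 2 at 5 µM in the primary screen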;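 also: 0 = wells with 2.5 mM tranylcypromine and 1 = vehicle-only wells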
* marks the source's active call; other numbers are inactive results; . = not tested or not shown.

SMILES | CYP2C9 inhib | CYP2C9 activ | CYP2C19 inh | hDAT+cocaine | D1 mod | CYP2C19 act
COc1ccc(OC)c(-c2[nH]nc3c2C(c2ccco2)C(C#N)=C(N)O3)c1 (stereo not given) | 38.8 | 0.6 | 80.4* | -0.0327 | 0.592 | 0.2
O=C1CSC(c2cn(-c3ccccc3)nc2-c2ccc3c(c2)OCCO3)N1CCN1CCOCC1 (stereo not given) | 77.9* | 0.2 | 80.7* | 0.299 | 2.21 | 0.2
O=C(O)c1ccc2c(c1)C(=O)N(Cc1ccc3c(c1)OCO3)C2=O | 1.0 | 1 | 4.2 | -0.59 | . | 1
Cc1cc(Nc2ncc(Cl)cc2Cl)n[nH]1 | 6.1 | 0.9 | 70.6* | 1.14 | -0.182 | 0.3
COc1ccc(OC)c(NC(=O)Cn2cc(C(=O)c3ccco3)c3ccccc32)c1 | 97.6* | 0 | 95.8* | -0.131 | -0.417 | 0
Cc1nc2c(c(=O)n1CCC1=CCCCC1)c1nc3ccccc3nc1n2/N=C/c1ccco1 | 70.8* | 0.3 | 34.9 | . | -1.3 | 0.7
COc1ccc(NS(=O)(=O)c2ccc(NC(=O)c3cnn4c(C(F)F)cc(-c5ccc(C)cc5)nc34)cc2)cc1 | 60.0* | 0.4 | 17.3 | -0.0918 | . | 0.8
Cc1cc2n(n1)SC(Nc1cc(Cl)ccc1Cl)N2 (stereo not given) | . | . | . | 0.133 | . | .
O=C(Nc1ccc(S(=O)(=O)N2CCCC2)cc1)N1c2ccccc2Sc2ccccc21 | 74.3* | 0.3 | 8.4 | -0.747 | . | 0.9
CCCN1Cc2cccc(C(=O)N3CCN(c4ccc(F)cc4)CC3)c2C1=O | 23.6 | 0.8 | 25.9 | 0.0567 | . | 0.7
O=C(NCCc1ccccc1F)C1CCCN1S(=O)(=O)c1ccc2ccccc2c1 (stereo not given) | . | . | . | 0.619 | . | .
COc1ccc(-c2noc(N3CCC(C(=O)N4CCN(c5ccccn5)CC4)CC3)n2)cc1 | 38.3 | 0.6 | 49.0 | 0.517 | -1.54 | 0.5
CCOCCCn1c(=N)c(C(=O)Nc2cc(C)on2)cc2c(=O)n3ccccc3nc21 | . | . | . | . | 1.47 | .
COCCN(C(=O)CN1CCc2ccccc2C1)c1c(N)n(Cc2ccccc2)c(=O)[nH]c1=O | -3.9 | 1 | -18.2 | 0.0231 | 0.313 | 1.2
CC(=O)c1cccc(NC(=O)C2C3C=CC(C4CC34)C2C(=O)O)c1 (stereo not given) | 11.2 | 0.9 | 8.5 | 0.662 | -0.134 | 0.9
O=S(=O)(NCc1cn2ccsc2n1)c1ccc(Oc2ccccc2)cc1 | 80.5* | 0.2 | 68.8* | 0.105 | -1.52 | 0.3
Cc1cc(Cl)cc(C)c1OCCCCN1CCOCC1 | -0.3 | 1 | 54.1* | 0.902 | 0.218 | 0.5
CN(C)CCNC(=O)c1c(O)c2c([nH]c1=O)CCCC2 | 6.0 | 0.9 | 3.4 | -0.461 | 0.0214 | 1
O=C1CC(N2CCCc3ccccc32)C(=O)N1c1ccccc1Cl (stereo not given) | . | . | . | 0.937 | . | .
C=CCn1c(SCC(=O)Nc2nc(C)cs2)nnc1C(C)NC(=O)c1ccccc1Cl (stereo not given) | . | . | . | 0.0357 | . | .
COCCCn1c(SCC(=O)Nc2ccc(C(=O)OC)cc2)nc2ccccc2c1=O | 88.3* | 0.1 | 78.1* | 0.00249 | -0.00777 | 0.2
CCOc1ccc(N(CC(=O)Nc2ccccc2)S(C)(=O)=O)cc1 | 70.0* | 0.3 | 87.8* | 0.179 | 0.19 | 0.1
O=C(c1ccc(Cl)cc1)C1CCN(C(=O)N2CCOCC2)CC1 | 14.0 | 0.9 | 19.0 | -0.165 | -1.04 | 0.8
O=C(CCNS(=O)(=O)c1ccc(Cl)cc1)NCc1cccnc1 | 23.7 | 0.8 | 44.1 | -0.00326 | -0.647 | 0.6
O=C(O)CCCNC(=O)OCc1ccccc1 | 0.0 | 1 | -4.6 | -1.14 | -0.864 | 1
SMILES | CYP2C9 inhib | CYP2C9 activ | CYP2C19 inh | hDAT+cocaine | D1 mod | CYP2C19 act
N#C/C(=C\c1ccc[nH]1)S(=O)(=O)c1ccccc1 | -445.8 | 5.5* | 46.7 | -1.85 | 0.558 | 0.5
O=C(/C=C/c1ccc(Cl)cc1)NCCN1CCOCC1 | 11.0 | 0.9 | 5.6 | -7.83* | . | 0.9
CC(=O)C1=C(O)C(=O)N(Cc2ccccc2)C1c1cccs1 (stereo not given) | 31.7 | 0.7 | -2.8 | -1.13 | -0.437 | 1
Cc1ccc(Nc2nnns2)cc1C | 34.5 | 0.7 | 39.8 | -0.7 | -0.00126 | 0.6
CCSC1=C(C#N)C(c2ccccc2C)CC(=O)N1 (stereo not given) | 7.7 | 0.9 | 21.5 | -0.477 | -0.00951 | 0.8
COc1ccc(CC2NCCC3=CC(=O)CCC32)cc1O (stereo not given) | . | . | . | -0.181 | . | .
CC(=O)Nc1nc2n(n1)C(c1ccc(F)cc1)C=C(c1ccccc1)N2 (stereo not given) | 7.2 | 0.9 | 11.6 | 0.225 | 1.98 | 0.9
Cc1occc1-c1nnc(SCC(=O)NCCc2ccccc2)n1C(C)c1ccccc1 (stereo not given) | 84.4* | 0.2 | 25.5 | 2.71* | . | 0.7
COc1ccc(OC)c(S(=O)(=O)Nc2ccc3oc4c(c3c2)C(=O)CCC4)c1 | 93.7* | 0.1 | 57.0* | 0.472 | -0.00948 | 0.4
CCOC(=O)c1c(NC(=O)CSc2nnc(CNc3ccc(F)cc3)o2)sc(C(C)=O)c1C | 94.5* | 0.1 | 89.2* | 0.42 | 0.612 | 0.1
CCOc1ccccc1NC(=O)N1CCCC1C(=O)Nc1ccc(-n2cnnn2)c(C)c1 (stereo not given) | 78.8* | 0.2 | 69.9* | 0.401 | 0.793 | 0.3
CCN(CC)S(=O)(=O)c1ccc2c(c1)c(=O)c(C(=O)N1CCN(c3ccccc3)CC1)cn2C | . | . | . | -0.779 | -0.0253 | .
O=C(CCS(=O)(=O)Cc1ccccc1)NCC1CCCO1 (stereo not given) | -10.5 | 1.1 | -4.5 | 2.09* | -0.626 | 1
O=C(c1ccc([N+](=O)[O-])cc1)N(Cc1ccc(Br)cc1)N1C(=O)CCCC1=O | 26.9 | 0.7 | 72.6* | -7.4* | . | 0.3
Cc1cc(C(=O)COc2cccc(-n3cnnn3)c2)c(C)n1-c1ccccc1 | 22.1 | 0.8 | 86.1* | 0.932 | 0.203 | 0.1
COc1ccc(C(=O)N(CN2CCCC2=O)c2nccs2)cc1OC | 9.4 | 0.9 | 1.2 | 0.0462 | . | 1
COc1ccccc1N1CCN(C(=O)c2ccc(Cl)c(S(=O)(=O)NCc3ccco3)c2)CC1 | 77.4* | 0.2 | 69.6* | -0.00394 | . | 0.3
CCCC(=O)N1CCCC(c2nc(-c3cccs3)no2)C1 (stereo not given) | 17.5 | 0.8 | 6.4 | -0.386 | . | 0.9
O=C(CS(=O)(=O)c1c[nH]c2ccccc12)NC1CCCCC1 | -66.0 | 1.7 | 50.9* | 0.858 | . | 0.5
Cc1ccc(S(=O)(=O)N(C)c2ccc(NS(C)(=O)=O)cc2)cc1 | -100.5 | 2* | 66.3* | -0.0527 | 0.259 | 0.3
CC(NS(=O)(=O)c1ccc(CCC(=O)NCc2cccnc2)cc1)c1ccccc1 (stereo not given) | 71.0* | 0.3 | 58.0* | -0.271 | . | 0.4
O=C(Cc1ccc(-n2cccc2)cc1)N1CCN(c2ccccc2F)CC1 | 63.3* | 0.4 | 49.8 | . | 0.491 | 0.5

Bioassay records (PubChem BioAssay)
